The source made the active and inactive calls.
Columns and labels:
[1] = tested on: Plasmodium falciparum Sir2 (PF13_0152, Sir2A); assay: pfSir2 binders on small-molecule microarrays, primary screen, biochemical, small-molecule microarray, 635 nm fluorescence (AID 1098); conditions: small-molecule microarray binding, fluorescence 635 nm; higher = more signal;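 further: score merges spot fluorescence intensity with its signal-to-noise ratio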
[2] = small-molecule microarray binders of probe aDKK1, primary screen, biochemical, biotinylated probe, 635/667 nm fluorescence (AID 1099); conditions: higher = more signal;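 further: score merges 667nm spot fluorescence with signal to noise across triplicate slides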
[3] = small-molecule microarray binders of probe aCHRDL2, primary screen, biochemical, biotinylated probe, 635/667 nm fluorescence (AID 1100); conditions: higher = more signal
[4] = splicing luciferase reporter signal modulators, primary screen, spliceosome inhibition project, cell-based, HEK293, splice +/- reporter (AID 1101); conditions: luminescence, 24 h, higher = more signal, called active from +8 up or from −8 down;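 further: HEK293 cells carrying a splicing-competent luciferase reporter gene; test concentration not given here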
[5] = target: Fibroblast growth factor 10 (Homo sapiens) (UniProt O15520); assay: FGF10 binders on small-molecule microarrays, primary screen, biochemical, small-molecule microarray, 635 nm fluorescence (AID 1102); conditions: FGF10 binding, fluorescence 635 nm, higher = more signal
Sequence of Fibroblast growth factor 10 (Homo sapiens) (O15520 whole entry, looked up): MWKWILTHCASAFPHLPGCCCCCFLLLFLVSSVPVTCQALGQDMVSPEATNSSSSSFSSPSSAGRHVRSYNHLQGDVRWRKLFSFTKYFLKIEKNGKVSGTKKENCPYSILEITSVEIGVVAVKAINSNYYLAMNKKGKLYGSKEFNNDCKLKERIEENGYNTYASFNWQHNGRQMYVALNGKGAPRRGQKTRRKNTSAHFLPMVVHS

[6] = tested on: glycogen synthase kinase-3 (GSK3A per assay name; protocol says GSK3B); assay: GSK3 binders on small-molecule microarrays, primary screen, biochemical, small-molecule microarray, 635 nm fluorescence, GSK3A (AID 1103); conditions: small-molecule microarray binding, fluorescence 635 nm; higher = more signal; further: the record names both GSK3A and GSK3B
[7] = target: Epidermal growth factor receptor (Homo sapiens) (UniProt P00533); assay: EGFR binders on small-molecule microarrays, primary screen, biochemical, small-molecule microarray, 635 nm fluorescence (AID 1104); conditions: EGFR binding, higher = more signal;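 further: score merges 667 nm emission intensity with spot signal to noise over triplicate slides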
Sequence of Epidermal growth factor receptor (Homo sapiens) (P00533 whole entry, looked up): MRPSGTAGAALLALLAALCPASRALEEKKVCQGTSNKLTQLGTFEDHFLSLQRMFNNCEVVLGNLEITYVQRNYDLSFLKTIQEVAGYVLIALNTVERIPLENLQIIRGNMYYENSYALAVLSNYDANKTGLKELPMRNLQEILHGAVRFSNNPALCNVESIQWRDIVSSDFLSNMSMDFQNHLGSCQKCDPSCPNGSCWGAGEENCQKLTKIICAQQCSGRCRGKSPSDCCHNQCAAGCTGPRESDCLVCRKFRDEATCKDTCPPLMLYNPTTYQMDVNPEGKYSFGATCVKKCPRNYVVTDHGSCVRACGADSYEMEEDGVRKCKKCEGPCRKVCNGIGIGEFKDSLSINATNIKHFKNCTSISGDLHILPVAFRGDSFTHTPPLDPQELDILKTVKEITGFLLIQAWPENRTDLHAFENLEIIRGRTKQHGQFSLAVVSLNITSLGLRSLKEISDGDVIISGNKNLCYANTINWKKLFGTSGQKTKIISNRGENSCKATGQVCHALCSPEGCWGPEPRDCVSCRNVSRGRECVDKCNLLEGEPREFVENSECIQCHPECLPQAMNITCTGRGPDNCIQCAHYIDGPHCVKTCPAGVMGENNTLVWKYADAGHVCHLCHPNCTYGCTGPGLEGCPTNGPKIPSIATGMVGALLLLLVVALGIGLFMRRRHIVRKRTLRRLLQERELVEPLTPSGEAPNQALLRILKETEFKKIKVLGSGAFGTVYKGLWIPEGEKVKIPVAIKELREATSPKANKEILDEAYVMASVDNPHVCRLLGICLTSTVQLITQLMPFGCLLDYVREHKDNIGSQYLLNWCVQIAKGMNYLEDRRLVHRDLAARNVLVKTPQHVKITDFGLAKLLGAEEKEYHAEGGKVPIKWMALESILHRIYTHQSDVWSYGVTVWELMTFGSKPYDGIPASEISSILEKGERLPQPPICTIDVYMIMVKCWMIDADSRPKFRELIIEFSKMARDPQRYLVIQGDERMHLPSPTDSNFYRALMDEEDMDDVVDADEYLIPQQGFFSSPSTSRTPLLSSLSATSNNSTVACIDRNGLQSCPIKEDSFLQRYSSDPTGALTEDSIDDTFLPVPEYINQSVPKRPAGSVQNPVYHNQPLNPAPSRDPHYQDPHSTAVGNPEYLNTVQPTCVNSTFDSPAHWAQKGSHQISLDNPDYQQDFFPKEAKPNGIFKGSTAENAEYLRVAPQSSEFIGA

[8] = target: Follistatin-related protein 3 (Homo sapiens) (UniProt O95633); assay: FSTL3 binders on small-molecule microarrays, primary screen, biochemical, small-molecule microarray, 635 nm fluorescence (AID 1105); conditions: FSTL3 binding, higher = more signal;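 further: score merges emission near 667 nm and signal to noise per printed spot across three slides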
Sequence of Follistatin-related protein 3 (Homo sapiens) (O95633 whole entry, looked up): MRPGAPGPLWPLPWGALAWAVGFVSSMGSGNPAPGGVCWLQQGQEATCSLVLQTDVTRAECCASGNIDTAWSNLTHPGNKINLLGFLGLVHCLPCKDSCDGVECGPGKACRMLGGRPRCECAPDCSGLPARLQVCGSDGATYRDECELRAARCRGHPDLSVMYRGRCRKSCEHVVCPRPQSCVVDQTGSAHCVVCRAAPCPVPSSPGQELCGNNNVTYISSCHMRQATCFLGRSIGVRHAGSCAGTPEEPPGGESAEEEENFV

[9] = target: Dickkopf-related protein 1 (Homo sapiens) (UniProt O94907); assay: DKK1 binders on small-molecule microarrays, primary screen, biochemical, small-molecule microarray, 635 nm fluorescence scan (AID 1106); conditions: DKK1 binding, higher = more signal;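 further: score merges emission near 667 nm with signal to noise over three replicate slides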
Sequence of Dickkopf-related protein 1 (Homo sapiens) (O94907 whole entry, looked up): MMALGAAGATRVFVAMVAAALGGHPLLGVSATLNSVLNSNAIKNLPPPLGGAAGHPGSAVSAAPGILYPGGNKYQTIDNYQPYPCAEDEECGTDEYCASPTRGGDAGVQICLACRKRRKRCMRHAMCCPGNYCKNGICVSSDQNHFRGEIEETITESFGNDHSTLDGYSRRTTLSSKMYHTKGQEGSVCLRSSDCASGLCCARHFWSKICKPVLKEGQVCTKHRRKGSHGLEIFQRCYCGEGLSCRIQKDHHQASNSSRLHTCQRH

[10] = tested on: Inhibin beta A chain (activin A); assay: INHBA (activin A) binders on microarrays, primary screen, biochemical, small-molecule microarray, 635 nm fluorescence scan (AID 1107); conditions: small-molecule microarray binding, higher = more signal;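 further: mouse activin A protein probed at 4.33 µg/mL on printed slides; score merges bound-protein fluorescence near 667 nm with spot signal-to-noise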
[11] = tested on: Human papillomavirus type 1a protein E7 (residues 44-93); assay: HPV1a E7 fragment binders on microarrays, primary screen, biochemical, small-molecule microarray, residues 44-93, 635 nm fluorescence (AID 1108); conditions: small-molecule microarray binding, fluorescence 635 nm; higher = more signal;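 further: E7 fragment applied at 1 µg/mL in TBST for 1 h at 4 C; score combines spot fluorescence with its signal to noise ratio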
[12] = modulators of HCV replicon luciferase signal, primary screen, HCV replication inhibitor project, Huh7 cells, luciferase reporter (AID 1109); conditions: 48 h, higher = more signal;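 further: huh7 hepatoma cells harbouring a luciferase neomycin HCV replicon reporter; luciferase luminescence as measure of HCV replicon replication; test concentration not given here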
[13] = target: Left-right determination factor 2 (Homo sapiens) (UniProt O00292); assay: LEFTY2 binders on small-molecule microarrays, primary screen, biochemical, small-molecule microarray, 635 nm fluorescence scan (AID 1110); conditions: LEFTY2 binding, higher = more signal
Sequence of Left-right determination factor 2 (Homo sapiens) (O00292 whole entry, looked up): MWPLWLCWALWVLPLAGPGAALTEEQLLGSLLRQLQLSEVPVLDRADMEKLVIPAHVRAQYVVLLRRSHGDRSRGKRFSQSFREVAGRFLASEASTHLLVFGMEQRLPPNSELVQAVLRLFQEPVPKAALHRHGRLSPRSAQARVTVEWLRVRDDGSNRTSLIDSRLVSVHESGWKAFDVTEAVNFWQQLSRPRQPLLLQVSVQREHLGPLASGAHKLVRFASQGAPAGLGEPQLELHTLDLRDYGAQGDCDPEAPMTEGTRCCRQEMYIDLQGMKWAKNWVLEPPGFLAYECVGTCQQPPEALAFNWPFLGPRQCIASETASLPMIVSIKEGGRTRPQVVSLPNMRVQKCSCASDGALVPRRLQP

[14] = target: Calmodulin-1 (Homo sapiens) (UniProt P0DP23); assay: CALM1 binders on microarrays, EGTA buffer, profiling panel, biochemical, small-molecule microarray, Cy5-labelled CALM1 (AID 1111); conditions: Cy5-CALM1 binding fluorescence, higher = more signal;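 further: labelled calmodulin applied in Tris saline Tween buffer holding calcium plus EGTA and DTT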
[15] = target: Calmodulin-1 (Homo sapiens) (UniProt P0DP23); assay: calcium-bound CALM1 binders on microarrays, profiling panel, artefact control for SMM control-protein annotation, biochemical, small-molecule microarray, Cy5-labelled CALM1, plus calcium (AID 1112); conditions: Cy5-CALM1 binding fluorescence, higher = more signal;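 further: score merges spot fluorescence with signal to noise from triplicate slides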
[16] = small-molecule microarray binders of probe aWnt5a, primary screen, biochemical, biotinylated probe, 635/667 nm fluorescence (AID 1113); conditions: higher = more signal;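 further: score merges 667 nm fluorescence intensity with signal-to-noise per printed feature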
[17] = small-molecule microarray binders of probe aShh, primary screen, biochemical, biotinylated probe, 635/667 nm fluorescence (AID 1114); conditions: higher = more signal;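 further: probe is biotin-labelled aShh protein from a stem cell growth factor screen; measures binding of labelled protein to compounds printed on the slide; score merges feature fluorescence at 667 nm with signal-to-noise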
[18] = small-molecule microarray binders of probe aNog, primary screen, biochemical, biotinylated probe, 635/667 nm fluorescence (AID 1115); conditions: higher = more signal;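 further: probe is biotinylated aNog protein used at 0.15 µg/mL for 1 h at 4 C; z-score combines 667 nm fluorescence of each spot with its signal to noise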
[19] = target: Torsin-1A-interacting protein 1 (Homo sapiens) (UniProt Q5JTV8); assay: LAP1 binders from COS7 cell lysate, primary screen, small-molecule microarray, 635/667 nm fluorescence (AID 1116); conditions: COS7-hLAP1 lysate binding, 635 nm fluorescence, higher = more signal
Sequence of Torsin-1A-interacting protein 1 (Homo sapiens) (Q5JTV8 whole entry, looked up): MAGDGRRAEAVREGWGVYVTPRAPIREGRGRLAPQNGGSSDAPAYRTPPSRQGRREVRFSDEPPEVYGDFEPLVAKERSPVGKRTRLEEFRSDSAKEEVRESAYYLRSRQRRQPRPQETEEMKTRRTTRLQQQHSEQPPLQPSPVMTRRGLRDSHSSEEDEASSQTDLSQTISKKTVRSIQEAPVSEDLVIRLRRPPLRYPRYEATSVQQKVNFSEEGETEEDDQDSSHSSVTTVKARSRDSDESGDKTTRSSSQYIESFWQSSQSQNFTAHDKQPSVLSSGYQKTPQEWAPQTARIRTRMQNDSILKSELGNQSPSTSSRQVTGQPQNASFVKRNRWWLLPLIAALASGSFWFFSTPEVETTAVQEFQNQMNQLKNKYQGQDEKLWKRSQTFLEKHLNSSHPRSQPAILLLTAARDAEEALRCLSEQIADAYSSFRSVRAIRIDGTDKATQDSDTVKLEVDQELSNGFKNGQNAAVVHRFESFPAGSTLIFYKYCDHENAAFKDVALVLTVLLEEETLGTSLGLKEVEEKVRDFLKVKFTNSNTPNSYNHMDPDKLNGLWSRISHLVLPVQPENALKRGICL

[20] = target: Alpha-bungarotoxin (Bungarus multicinctus) (UniProt P60615); assay: alpha-bungarotoxin binders on microarray, profiling panel, artefact control for SMM control protein annotation, biochemical, small-molecule microarray, Alexa647 label, 635/667 nm fluorescence (AID 1117); conditions: alpha-BTX-A647 binding fluorescence, higher = more signal
Sequence of Alpha-bungarotoxin (Bungarus multicinctus) (P60615 whole entry, looked up): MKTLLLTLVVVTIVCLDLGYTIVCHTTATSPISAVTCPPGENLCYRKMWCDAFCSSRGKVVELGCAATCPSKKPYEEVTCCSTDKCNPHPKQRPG

## CC(=O)NCCCC[C@@H]1NC(=O)[C@@H]2C[C@H](C(=O)NCCCC[N+](C)(C)C)[C@H](c3ccc(O)cc3)N2C1=O
[1]
  composite z-score: 1.46
[2]
  composite z-score: -0.151
[3]
  composite z-score: -0.295
[4]
  z-score: -1.47 (inactive)
[5]
  composite z-score: 1.33
[6]
  composite z-score: 0.301
[7]
  composite z-score: 0.753
[8]
  composite z-score: 1.47
[9]
  composite z-score: 1.76
[10]
  composite z-score: -0.261
[11]
  composite z-score: 0.364
[12]
  z-score: -0.307
[13]
  composite z-score: 1.35
[14]
  composite z-score: -0.206
[15]
  composite z-score: 0.32
[16]
  composite z-score: -0.0758
[17]
  composite z-score: 0.366
[18]
  composite z-score: 0.33
[19]
  composite z-score: 1.06
[20]
  composite z-score: 1.57

## COc1ccc([Si](C)(C)[C@@H]2[C@@H](CCn3cc([C@H](O)c4ccccc4)nn3)O[C@]3(C(=O)N(Cc4ccc(N5CCC5=O)cc4)c4ccccc43)[C@H]2C)cc1
[1]
  composite z-score: 0.453
[2]
  composite z-score: -0.213
[3]
  composite z-score: -0.0321
[4]
  z-score: -0.619 (inactive)
[5]
  composite z-score: 0.137
[6]
  composite z-score: -0.364
[7]
  composite z-score: -0.167
[8]
  composite z-score: -0.0461
[9]
  composite z-score: 0.135
[10]
  composite z-score: 0.632
[11]
  composite z-score: -0.222
[12]
  z-score: -2.06
[13]
  composite z-score: -0.309
[14]
  composite z-score: -0.185
[15]
  composite z-score: -0.0351
[16]
  composite z-score: -0.217
[17]
  composite z-score: -0.191
[18]
  composite z-score: 0.318
[19]
  composite z-score: 0.0139
[20]
  composite z-score: -0.0352

## CN(C)CCCNC(=O)[C@@H]1c2ccccc2C(=O)N(Cc2ccccc2Cl)[C@H]1c1ccc(CO)cc1
[1]
  composite z-score: -0.405
[2]
  composite z-score: 0.0414
[3]
  composite z-score: 0.366
[4]
  z-score: -0.738 (inactive)
[5]
  composite z-score: -0.497
[6]
  composite z-score: 0.333
[7]
  composite z-score: -0.493
[8]
  composite z-score: -0.89
[9]
  composite z-score: 0.0146
[10]
  composite z-score: 0.828
[11]
  composite z-score: 0.0979
[12]
  z-score: -1.7
[13]
  composite z-score: -0.505
[14]
  composite z-score: -0.139
[15]
  composite z-score: -0.464
[16]
  composite z-score: -0.124
[17]
  composite z-score: -0.114
[18]
  composite z-score: 0.213
[19]
  composite z-score: 0.779
[20]
  composite z-score: 1.74

## CCCCN1CC=CC23O[C@@H]4/C=C\CCC(C)OC(=O)C4[C@H]2C(=O)N(C(CO)C(C)C)[C@@H]3C1=O (stereo not given in full)
[1]
  composite z-score: 1.73
[2]
  composite z-score: -0.207
[3]
  composite z-score: -0.176
[4]
  z-score: 0.0563 (inactive)
[5]
  composite z-score: 0.384
[6]
  composite z-score: 0.347
[7]
  composite z-score: -0.474
[8]
  composite z-score: 0.167
[9]
  composite z-score: 0.125
[10]
  composite z-score: 1.14
[11]
  composite z-score: -0.164
[12]
  z-score: -0.768
[13]
  composite z-score: -0.406
[14]
  composite z-score: -0.708
[15]
  composite z-score: -0.926
[16]
  composite z-score: -0.0403
[17]
  composite z-score: 0.186
[18]
  composite z-score: -0.278
[19]
  composite z-score: 1.36
[20]
  composite z-score: -0.312

## C=CC1c2cc(O)c(OC)cc2CCN1Cc1cc2c(cc1Br)OCO2 (stereo not given)
[1]
  composite z-score: 1.59
[2]
  composite z-score: 0.276
[3]
  composite z-score: 1.04
[4]
  z-score: 0.203 (inactive)
[5]
  composite z-score: -0.0398
[6]
  composite z-score: -0.277
[7]
  composite z-score: 0.0492
[8]
  composite z-score: 0.327
[9]
  composite z-score: 0.565
[10]
  composite z-score: 1.9
[11]
  composite z-score: -0.483
[12]
  z-score: -2.93
[13]
  composite z-score: 0.15
[14]
  composite z-score: -0.941
[15]
  composite z-score: -1.24
[16]
  composite z-score: -0.1
[17]
  composite z-score: 0.199
[18]
  composite z-score: 0.2
[19]
  composite z-score: 1.69
[20]
  composite z-score: 0.271
